# Measured values taken from paper PMC7862700, “An all-to-all approach to the identification of sequence-specific readers for epigenetic DNA modifications on cytosine”.
# Legend:
# Test in all cases: DAPPL (digital affinity profiling via proximity ligation, sequencing); 10 mM Tris-HCl pH 7.5, 50 mM NaCl, 1 mM DTT, 4% glycerol, room temperature, 30 min; GST-TFs on glutathione beads, 16-mer random dsDNA library, 0.1% formaldehyde crosslink after washing; high values mean tight binding
# Settings in all cases: protein: recombinant; tags: N-terminal GST; dsDNA, one strand shown
# FLI1 = biological target: T1, FLI1 (Homo sapiens, UniProt Q01543 1-452)
# T1 sequence: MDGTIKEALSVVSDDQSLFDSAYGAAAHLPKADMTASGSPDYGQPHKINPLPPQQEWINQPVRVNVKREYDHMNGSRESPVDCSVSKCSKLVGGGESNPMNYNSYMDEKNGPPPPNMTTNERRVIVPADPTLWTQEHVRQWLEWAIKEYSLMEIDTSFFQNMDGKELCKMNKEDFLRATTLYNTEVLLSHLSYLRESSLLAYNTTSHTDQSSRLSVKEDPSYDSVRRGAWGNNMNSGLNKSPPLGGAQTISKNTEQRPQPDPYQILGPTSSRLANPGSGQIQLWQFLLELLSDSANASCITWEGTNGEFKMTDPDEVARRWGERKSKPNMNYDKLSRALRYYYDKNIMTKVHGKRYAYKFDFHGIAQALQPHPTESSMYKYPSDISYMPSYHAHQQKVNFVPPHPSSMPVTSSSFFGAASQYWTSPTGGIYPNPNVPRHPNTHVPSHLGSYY
# Outline: (§1)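 The binding signal reported is, for every hexamer, its read frequency for a factor over its read frequency for the tag-only sample. Reads came from pools of yeast-expressed, GST-fused human transcription factors on glutathione beads, barcoded with DNA and mixed with that sample, which were incubated with 200 nmole of a random double-stranded 16-mer DNA library in Tris/NaCl/DTT/glycerol buffer at room temperature for 30 min. After washing, the pools were crosslinked with 0.1% formaldehyde, proximity-ligated with BsaI/T4 ligase for 1 h at 37 °C, PCR-amplified and sequenced on an Illumina NextSeq500.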
# ELK1 = biological target: T2, ELK1 (Homo sapiens, UniProt P19419 1-428)
# T2 sequence: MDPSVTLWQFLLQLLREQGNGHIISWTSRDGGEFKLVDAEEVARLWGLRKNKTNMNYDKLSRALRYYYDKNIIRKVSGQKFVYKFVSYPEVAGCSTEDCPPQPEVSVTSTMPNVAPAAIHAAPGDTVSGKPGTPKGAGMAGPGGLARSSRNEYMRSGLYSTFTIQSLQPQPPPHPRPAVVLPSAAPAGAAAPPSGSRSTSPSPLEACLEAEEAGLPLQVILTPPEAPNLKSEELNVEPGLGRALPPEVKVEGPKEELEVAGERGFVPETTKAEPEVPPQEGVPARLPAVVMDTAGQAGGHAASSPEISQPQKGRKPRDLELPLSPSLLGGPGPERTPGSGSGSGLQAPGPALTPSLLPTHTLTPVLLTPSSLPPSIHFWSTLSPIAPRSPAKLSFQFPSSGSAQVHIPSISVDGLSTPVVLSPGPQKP
# Outline: as §1
# GABPA = biological target: T3, GABPA (Homo sapiens, UniProt Q06546 1-454)
# T3 sequence: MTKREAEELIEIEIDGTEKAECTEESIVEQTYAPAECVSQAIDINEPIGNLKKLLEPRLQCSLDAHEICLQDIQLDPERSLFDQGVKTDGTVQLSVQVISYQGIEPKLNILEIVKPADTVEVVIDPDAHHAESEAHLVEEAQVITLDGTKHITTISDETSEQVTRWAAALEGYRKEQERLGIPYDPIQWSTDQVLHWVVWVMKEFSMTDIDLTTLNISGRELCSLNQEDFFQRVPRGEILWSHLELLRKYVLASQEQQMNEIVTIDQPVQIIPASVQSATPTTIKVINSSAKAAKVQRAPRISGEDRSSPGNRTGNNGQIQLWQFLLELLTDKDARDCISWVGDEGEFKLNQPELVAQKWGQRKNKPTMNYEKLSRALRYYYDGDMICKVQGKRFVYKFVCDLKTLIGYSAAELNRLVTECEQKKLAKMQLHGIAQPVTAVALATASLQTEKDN
# Outline: as §1
# ERG = biological target: T4, ERG (Homo sapiens, UniProt P11308 1-479)
# T4 sequence: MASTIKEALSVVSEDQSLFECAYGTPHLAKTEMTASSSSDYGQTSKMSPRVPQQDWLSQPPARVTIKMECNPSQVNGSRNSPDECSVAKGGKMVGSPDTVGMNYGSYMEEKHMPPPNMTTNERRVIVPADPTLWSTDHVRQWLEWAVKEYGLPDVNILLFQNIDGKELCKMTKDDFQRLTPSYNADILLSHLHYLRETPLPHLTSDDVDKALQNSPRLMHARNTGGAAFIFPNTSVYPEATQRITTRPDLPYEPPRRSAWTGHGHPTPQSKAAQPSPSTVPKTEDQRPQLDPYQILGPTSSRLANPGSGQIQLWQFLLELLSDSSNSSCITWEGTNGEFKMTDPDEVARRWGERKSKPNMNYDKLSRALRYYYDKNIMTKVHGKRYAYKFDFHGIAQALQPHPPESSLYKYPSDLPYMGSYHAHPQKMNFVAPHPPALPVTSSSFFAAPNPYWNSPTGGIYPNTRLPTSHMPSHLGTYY
# Outline: as §1
# ELF1 = ELF1 (Homo sapiens, UniProt P32519 1-619)
# ELF1, sequence (P32519 whole entry): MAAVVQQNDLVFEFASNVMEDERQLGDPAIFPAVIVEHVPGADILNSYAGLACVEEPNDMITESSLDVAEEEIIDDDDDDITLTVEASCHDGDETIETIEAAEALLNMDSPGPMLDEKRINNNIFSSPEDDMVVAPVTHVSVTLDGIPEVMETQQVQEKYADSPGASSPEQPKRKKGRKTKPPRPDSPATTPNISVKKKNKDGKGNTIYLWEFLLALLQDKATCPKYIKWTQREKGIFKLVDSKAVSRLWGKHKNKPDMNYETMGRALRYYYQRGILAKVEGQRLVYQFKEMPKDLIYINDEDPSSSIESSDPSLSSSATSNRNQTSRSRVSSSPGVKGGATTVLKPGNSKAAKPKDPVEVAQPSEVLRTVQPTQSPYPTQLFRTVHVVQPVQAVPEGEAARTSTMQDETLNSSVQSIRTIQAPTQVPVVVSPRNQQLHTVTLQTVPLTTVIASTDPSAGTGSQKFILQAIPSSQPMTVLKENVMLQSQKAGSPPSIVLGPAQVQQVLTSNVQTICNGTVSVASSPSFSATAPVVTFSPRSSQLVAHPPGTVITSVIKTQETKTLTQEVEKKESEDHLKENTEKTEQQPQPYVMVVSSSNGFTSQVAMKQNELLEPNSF
# Outline: as §1
# EHF = biological target: T5, EHF (Homo sapiens, UniProt Q9NZC4 1-300)
# T5 sequence: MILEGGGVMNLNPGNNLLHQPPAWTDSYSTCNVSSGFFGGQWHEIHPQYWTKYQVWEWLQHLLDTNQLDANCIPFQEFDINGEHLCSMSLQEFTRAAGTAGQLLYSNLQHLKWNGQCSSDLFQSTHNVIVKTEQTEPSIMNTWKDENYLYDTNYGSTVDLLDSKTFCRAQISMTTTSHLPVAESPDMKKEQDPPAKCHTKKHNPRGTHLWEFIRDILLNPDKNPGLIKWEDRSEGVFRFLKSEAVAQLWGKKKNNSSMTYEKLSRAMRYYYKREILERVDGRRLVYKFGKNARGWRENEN
# Outline: as §1
# SPI1 = SPI1 (Homo sapiens, UniProt P17947 1-270)
# Outline: as §1
# SPIB = SPIB (Homo sapiens, UniProt Q01892 1-262)
# SPIB, sequence (Q01892 whole entry): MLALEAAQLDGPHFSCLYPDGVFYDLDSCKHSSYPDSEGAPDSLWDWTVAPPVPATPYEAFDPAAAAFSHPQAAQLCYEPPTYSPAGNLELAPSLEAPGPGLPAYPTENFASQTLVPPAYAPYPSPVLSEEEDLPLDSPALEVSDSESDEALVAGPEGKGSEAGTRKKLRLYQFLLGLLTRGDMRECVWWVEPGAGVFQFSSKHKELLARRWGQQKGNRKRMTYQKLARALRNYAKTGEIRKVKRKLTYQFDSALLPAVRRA
# Outline: as §1
# ELK3 = biological target: T6, ELK3 (Homo sapiens, UniProt P41970 1-407)
# T6 sequence: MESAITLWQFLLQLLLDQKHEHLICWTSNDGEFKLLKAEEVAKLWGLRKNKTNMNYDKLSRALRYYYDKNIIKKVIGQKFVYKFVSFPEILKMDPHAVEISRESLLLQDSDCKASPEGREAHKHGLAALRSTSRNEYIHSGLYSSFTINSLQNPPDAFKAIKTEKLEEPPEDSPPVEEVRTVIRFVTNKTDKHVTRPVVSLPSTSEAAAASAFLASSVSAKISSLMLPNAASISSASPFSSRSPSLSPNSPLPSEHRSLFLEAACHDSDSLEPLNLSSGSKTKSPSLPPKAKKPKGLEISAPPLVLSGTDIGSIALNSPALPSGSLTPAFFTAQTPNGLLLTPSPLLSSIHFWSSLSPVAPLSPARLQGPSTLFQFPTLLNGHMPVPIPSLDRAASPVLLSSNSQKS
# Outline: as §1
sequence,measurement,setting,value
GGCACT,binding signal,FLI1,"1.24 fold enrichment (6-mer frequency, TF over GST control)"
same,binding signal,ELK1,"1.21 fold enrichment (6-mer frequency, TF over GST control)"
same,binding signal,GABPA,"1.28 fold enrichment (6-mer frequency, TF over GST control)"
same,binding signal,ERG,"1.22 fold enrichment (6-mer frequency, TF over GST control)"
same,binding signal,ELF1,"1.22 fold enrichment (6-mer frequency, TF over GST control)"
same,binding signal,EHF,"1.33 fold enrichment (6-mer frequency, TF over GST control)"
same,binding signal,SPI1,"1.35 fold enrichment (6-mer frequency, TF over GST control)"
same,binding signal,SPIB,"1.35 fold enrichment (6-mer frequency, TF over GST control)"
same,binding signal,ELK3,"1.27 fold enrichment (6-mer frequency, TF over GST control)"
